# Biological target: LMO4
# Test: pooled miR-30 sensor sort-seq; sequence = guide strand
# Settings: shRNA
# Note: reference of the scale not given here.
row,Sequence,sensor-assay potency score (higher = more potent)
1,TAGTGAAACCGATCTCCCGGGA,-0.538
2,TAAACTGCCATTGATGTAGTGA,0.368
3,TTGGTGTAACAGGACGTGCCGA,-0.708
4,TAGTGGATTGCTCTGAAGTGAA,-0.987
5,TAGAGCATGTAAAACACTTAAG,-1.33

# Biological target: LNPEP
# Test: as above
# Settings: shRNA
row,Sequence,sensor-assay potency score (higher = more potent)
1,TTCTCTTTGACAAAATCCCATG,-1.18
2,TTGTTGTATAAAAAGTTCCTTT,-0.495
3,TTATAGATGAGGTCTGTCTGAA,0.0575
4,TTGAATAGATGCATAGCTGTGA,0.497
5,TACAGAAACAGCAACCACGATG,-0.798
6,TTTCTCATTACTTTCATCTGTG,0.22
7,TACTGTGTCAGTAACTTTCTGG,0.276
8,TTCTGTACAAGCTTATTCCAGT,-0.169
9,TTTTGTTCTTCTCTGCTTCAGA,-0.123
10,TTTCTTGGCTTGAAACTGCTGA,0.246
11,TAAATAACTACATACTGCCCAA,-0.52
12,TTGAATAATTTCTTCCTTCAGT,-0.0999

# Biological target: LNX1
# Test: as above
# Settings: shRNA
row,Sequence,sensor-assay potency score (higher = more potent)
1,TACAGTTATACAAGCACCGTGG,-0.0834
2,AAAGCTTTGAGTACTATCGAGG,-0.642
3,TTACAGTTATACAAGCACCGTG,-0.215
4,TAATACAATATCTTTACAGTTA,-0.86
5,TTTATTCTTCCATCTCTGCTTA,0.44
6,TTGGATAATGATATGGACCAGT,-0.0255
7,TAGATGATCATACTTTTCCTGA,-0.507
8,TTGAGTACTATCGAGGATGATG,-0.956
9,TTTTTGGATATTTACCACCTTC,-0.64
10,TTGAGAATCACATGAAAGCTGT,0.307
11,TAGTTAGAGTAATTCTTCCTTT,-0.396
12,TTCTTCGTAATACAATATCTTT,-1.2

# Biological target: LONP1
# Test: as above
# Settings: shRNA
row,Sequence,sensor-assay potency score (higher = more potent)
1,TTGCGGACACCGCTCTCGCGGC,-1.33
2,TTCAAGGCAATGATGTCCCGGA,-0.021
3,ATCCTTGTCGTCCTTCTCCAGG,-1.37
4,TTCAAATTCCTTCTTCAGCAGG,-0.339
5,AAACACTGGATGATCTTCCCGG,0.233
6,ATCTGCAGCACTGACTCCCTGT,-0.477
7,TAACACCTTCTCCACTTGCTTC,-1.18
8,TCTCTCTTTAGAAAGACGCCGA,-0.565
9,TTTCCGTAACACCTTCTCCACT,-1.42
10,TCGTCGATGAGGATCAGGGGGT,-0.954
11,TGAAGCGGAAGTACTCTCGGTT,-0.124
